A word on the AC50: it is the concentration at which the activity in the assay is half-maximal.

SMILES strings stand for the structures. Inconclusive results are not listed. Calls of active or inactive are those of the source. How the source made its calls, unless noted: active means hit-call score of the fitted dose curve at least 0.9, where 1 is the maximum; inconclusive means response in the unintended direction; inactive means score below 0.9.

The nature of experiment [1]: Tanguay_ZF_120hpf_PE_legacy: (Legacy) Oregon State University Tanguay Lab 120 Hour Post-fertilization zebrafish Assay for Pericardial Edema (AID 2283640). In outline:
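Static waterborne exposure, 5D wild-type embryos, 28C, to 120 hpf; final DMSO 0.64% (vol/vol). Binary PE call at 120 hpf by brightfield; fitted upward vs DMSO baseline. 5uM trimethyltin chloride as positive control.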

Experiment [2] in a line: Tanguay_ZF_120hpf_SOMI_legacy: (Legacy) Oregon State University Tanguay Lab 120 Hour Post-fertilization zebrafish Assay for Somite Malformation (AID 2283647). In outline:
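Binary brightfield scoring of somite defects at 120 hpf in 5D wild-type larvae; one dechorionated embryo per well, static exposure from 6 hpf, 28C, sealed and dark. Final DMSO 0.64%; trimethyltin chloride 5uM positive control.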

Experiment [3] can be described thus: Tanguay_ZF_120hpf_PFIN_legacy: (Legacy) Oregon State University Tanguay Lab 120 Hour Post-fertilization zebrafish Assay for Pectoral Fin Malformation (AID 2283648).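 Further: each larva judged yes or no for fin defect by brightfield with dead larvae skipped.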 In outline:
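Dechorionated Tropical 5D wild-type zebrafish embryos, one per well, statically exposed from 6 to 120 hpf at 28C with 0.64% DMSO final. Pectoral fin malformation scored present/absent by brightfield at 120 hpf; not scored in dead embryos.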

The nature of experiment [4]: Tanguay_ZF_120hpf_CFIN_legacy: (Legacy) Oregon State University Tanguay Lab 120 Hour Post-fertilization zebrafish Assay for Caudal Fin Malformation (AID 2283649). In outline:
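Dechorionated 5D wild-type zebrafish, static exposure 6–120 hpf, 28C, sealed and dark, 0.64% v/v DMSO final. Binary fin-malformation call at 120 hpf, brightfield; gain of signal vs DMSO baseline.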

The nature of experiment [5]: Tanguay_ZF_120hpf_CIRC_legacy: (Legacy) Oregon State University Tanguay Lab 120 Hour Post-fertilization zebrafish Assay for Circulatory Malformation (AID 2283651). In outline: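 Dechorionated wild-type 5D zebrafish embryos, one per well, statically exposed from 6 to 120 hpf at 28C with 0.64% DMSO; circulatory malformation scored present/absent by brightfield microscopy at 120 hpf, dead embryos excluded.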

Experiment [6] in a line: Tanguay_ZF_120hpf_SWIM_legacy: (Legacy) Oregon State University Tanguay Lab 120 Hour Post-fertilization zebrafish Assay for Swim Bladder Malformation (AID 2283654).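 Further: swim bladder malformation in each larva scored yes or no under brightfield.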 In outline:
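Dechorionated wild-type Tropical 5D zebrafish embryos, one per well from 6 hpf, were statically exposed at 28C until 120 hpf in 0.64% DMSO. Swim bladder malformation scored as present/absent by brightfield microscopy; not scored in dead larvae.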

A short description of experiment [7]: Tanguay_ZF_120hpf_TRUN_legacy: (Legacy) Oregon State University Tanguay Lab 120 Hour Post-fertilization zebrafish Assay for Truncated Body (AID 2283655). In outline:
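Whole-embryo zebrafish screen: dechorionated 5D embryos, static exposure 6–120 hpf, 28C, sealed foil-covered plates, 0.64% DMSO. Binary truncation call; gain of signal versus DMSO baseline.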

Experiment [8] is described as follows: Tanguay_ZF_120hpf_NC_legacy: (Legacy) Oregon State University Tanguay Lab 120 Hour Post-fertilization zebrafish Assay for Notochord and Tail Malformation (AID 2283656). In outline:
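Dechorionated Tropical 5D wild-type zebrafish embryos, one per well from 6 hpf, statically exposed to 120 hpf at 28C in 0.64% DMSO final. Notochord distortion scored present/absent by brightfield; dead embryos excluded.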

Experiment [9] in a line: Tanguay_ZF_120hpf_TR_legacy: (Legacy) Oregon State University Tanguay Lab 120 Hour Post-fertilization zebrafish Assay for Touch Response (AID 2283667). In outline: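 Tropical 5D wild-type zebrafish embryos statically exposed to 120 hpf at 28°C, sealed and dark-covered, 0.64% DMSO final; touch response scored as present/absent by brightfield microscopy at 120 hpf. Trimethyltin chloride 5 uM positive control; dead embryos not scored.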

Experiment [10] can be described thus: CCTE_Padilla_ZF_144hpf_TERATOSCORE: (Legacy) CCTE's 144 Hour Post-fertilization zebrafish Assay Teratoscore, Padilla Lab (AID 2283679; active means hit-call score of the fitted dose curve at least 0.9, where 1 is the maximum; inactive means score below 0.9;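 on AC50: zebrafish embryos with chorions exposed by immersion from 6-8 hpf to 5 dpf with daily renewal; teratogenicity score from eye scoring of death hatching and malformations at 144 hpf; higher score means more developmental defects relative to DMSO baseline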). In outline:
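Larvae scored by eye at 144 hpf for death, hatching and malformations after a day in clean Hanks'. Before that, daily-renewed exposure at 80 uM (0.4% DMSO, 26C) from roughly 6-8 hpf through 5 dpf, 4 embryos per chemical.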

Experiment [11] can be described thus: STM_H9_OrnithineISnorm_perc: Stemina devTOX quickPredict H9 human embryonic stem cell (hESC)-based Assay for Ornithine (ORN) Metabolite Biomarker, Normalized (AID 2283712; active means hit-call score of the fitted dose curve at least 0.9, where 1 is the maximum; inactive means score below 0.9;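 further: ornithine released into spent medium during last day measured by mass spectrometry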). In outline:
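Undifferentiated H9 hESCs exposed 72 h with daily media and compound renewal; final 24-h conditioned medium analysed by UPLC-HRMS. Ornithine peak area normalised to spiked C13 standard and to median 0.1% DMSO control; viability by CellTiter-Fluor.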

Experiment [12] in a line: Tanguay_ZF_120hpf_PIG_legacy: (Legacy) Oregon State University Tanguay Lab 120 Hour Post-fertilization zebrafish Assay for Pigmentation Malformation (AID 2283650). In outline: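 Dechorionated Tropical 5D wild-type embryos, one per well from 6 hpf, statically exposed at 28C in the dark until 120 hpf, 0.64% DMSO final. Pigmentation scored present/absent by brightfield microscopy; dead embryos not scored; fitted versus DMSO.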

For experiment [13], the system named is Thyroperoxidase (TPO), gene 54314. Kind of experiment: CCTE_Simmons_AUR_rTPO: CCTE's Amplex UltraRed Assay for Thyroperoxidase (TPO) Inhibition, Simmons Lab (AID 2283662).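 Further: potency for loss of signal meaning inhibition of peroxidase activity.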 In outline: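 Cell-free peroxidase activity assay using rat thyroid gland microsomes with excess H2O2 (300 uM) and 25 uM Amplex UltraRed. Compounds tested from 5 nM to 87.5 uM; fluorescence measured after 30 min at 37C, analysed relative to DMSO baseline.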

A short description of experiment [14]: CCTE_Simmons_CellTiterGLO_HEK293T: Viability Assessment in CCTE's Assays for Thyroperoxidase (TPO) Inhibition, Simmons Lab (AID 2283665).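 On AC50: cells exposed to compound for 24 h before readout; actives reduce ATP signal below DMSO vehicle meaning cytotoxicity.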 In outline:
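HEK293T cells in DMEM with 1% FBS, dosed 24 h at 37C with 8 concentrations, 5 nM–87.5 uM final, 0.5% DMSO. ATP measured by CellTiter Glo luminescence; loss of signal vs DMSO, three biological replicates.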
In general terms: ATP-based viability assays read luminescence as a measure of living cells.

Take `CC(=O)[C@@]1(O)CC[C@H]2[C@@H]3CCC4=CC(=O)CC[C@]4(C)[C@H]3CC[C@@]21C`: the result in [1], in [2], in experiment [3], in experiment [4], in experiment [5] and in [6] was inactive. The result in experiment [7], in [8] and in experiment [9] was inactive. For the same compound, the concentration at half-maximal activity (AC50) in experiment [10] is 36.1 µM (active); in experiment [11] it was 62 µM (active).
On to `O=C(O)CN(CC(=O)O)CC(=O)O`, for which the outcome in [1], in [2], in experiment [3], in [12], in experiment [5] and in experiment [6] was inactive. Besides, the compound was classed as inactive in [7], in experiment [8], in experiment [9], in experiment [10] and in experiment [11].
As for `O=C1c2c(O)cccc2Cc2cccc(O)c21`, the compound was called inactive in experiment [1], in experiment [2], in [4], in [12], in [5] and in experiment [6]. Moreover, the result in experiment [7], in experiment [8] and in experiment [14] was inactive. Also, the AC50 in [13] was 11.9 µM (active).
On to `C#CC(O)C(CC)CCCC` (stereo not given), for which the call in experiment [1], in experiment [3], in experiment [4], in [12], in [5] and in [6] was inactive. Moreover, the outcome in [7], in experiment [8] and in experiment [9] was inactive. For the same compound, the AC50 in experiment [10] was 21.2 µM (active).
As to `CC(C)OC(=O)C(C)(C)Oc1ccc(C(=O)c2ccc(Cl)cc2)cc1`, the compound was called inactive in experiment [1], in experiment [4], in experiment [12], in experiment [5], in experiment [6] and in experiment [7]. For the same compound, the result in experiment [9] and in experiment [11] was inactive. Besides, the AC50 in experiment [10] was 1.78 µM (active).
In the case of `CC(C)COC(=O)CCCCC(=O)OCC(C)C`, the outcome in [2], in experiment [4], in [12], in experiment [6], in experiment [7] and in experiment [8] was inactive. In experiment [10], the AC50 is 32.4 µM (active).
On to `COc1ccc(C(=O)Nc2nc3ccccc3c(NCc3ccccc3)c2C#N)cc1`, for which the compound was classed as inactive in experiment [12], in [5], in experiment [6], in [8] and in experiment [9].
On to `CCCCC(CC)COC(=O)CCCCCCCC(=O)OCC(CC)CCCC` (stereo not given), for which the result in experiment [2], in [3], in experiment [4], in [12], in experiment [5] and in [6] was inactive. Besides, the result in experiment [7] and in [9] was inactive.
As for `Cc1cc(SC2=C(O)C[C@@](CCc3ccc(N)cc3)(C(C)C)OC2=O)c(C(C)(C)C)cc1CO`, the compound was called inactive in experiment [1], in [2], in experiment [3], in experiment [4], in experiment [5] and in [6]. The result in [7], in experiment [8] and in experiment [9] was inactive. Further, the values for the AC50 in experiment [13], in [14] and in experiment [10] were 0.738 µM (active), 3.9 µM (active) and 16.4 µM (active), respectively.
Consider `Cc1ccc(-c2cc(C(F)(F)F)nn2-c2ccc(S(N)(=O)=O)cc2)cc1`, for which the outcome in experiment [1], in experiment [3], in experiment [4], in experiment [12], in experiment [5] and in experiment [6] was inactive. The compound was classed as inactive in experiment [7], in experiment [8], in [9] and in [11]. The AC50 in experiment [10] was 8.82 µM (active).
Regarding `COC(=O)[C@H]1[C@H]2C[C@@H]3c4[nH]c5cc(OC)ccc5c4CCN3C[C@H]2C[C@@H](OC(=O)c2cc(OC)c(OC)c(OC)c2)[C@@H]1OC`, the call in experiment [1], in experiment [2], in experiment [3], in experiment [4], in [5] and in experiment [7] was inactive. For the same compound, the compound was classed as inactive in experiment [8], in [9] and in [11]. For the same compound, the figures for the AC50 in [13] and in experiment [14] were 7.3 µM (active) and 45.3 µM (active), respectively.
On to `CC(=O)S[C@H](C(=O)N[C@H]1Cc2ccccc2[C@H]2CCC[C@@H](C(=O)O)N2C1=O)C(C)C`, for which the outcome in [1], in experiment [2], in experiment [3], in experiment [6], in experiment [7] and in [9] was inactive. In addition, the result in experiment [11] was inactive.
With `CSc1ccc(Oc2ccc(S(N)(=O)=O)cc2CN(C)C)cc1C`, the compound was called inactive in experiment [1], in [2], in experiment [3], in experiment [4], in experiment [5] and in experiment [6]. The result in experiment [7] was inactive. For the same compound, the AC50 in [9] was 50.9 µM (active).

The values are drawn from PubChem BioAssay (EPA / NIEHS).
